{"source": "PubChem BioAssay (Tox21)", "note": "Inconclusive results are not listed. Where a call stands in place of a potency, no number is given. Values without a mark were called inactive. Calls of active or inactive are those of the source. Calls follow the shape of the dose curve; as a rule, active = well fitted activation curve with a large enough effect in the signal ratio in the repeat runs (not every such curve was filed as active); inconclusive = weak or mixed curves; inactive = flat fitted curve, though single readings scatter; the % refers to the signal ratio. Potency is read from the fitted curve at half-maximal effect."}
{"assay": "p53 small molecule agonists, cell-based qHTS assay (AID 1963582)", "settings": "HCT-116 p53RE-bla reporter, beta-lactamase FRET ratio, 16 h; series mostly up to 66 µM", "excerpt": "National Center for Advancing Translational Sciences [NCATS]\nDivision of Preclinical Innovation [DPI]\nU.S. Environmental Protection Agency [EPA]\nNational Institutes of Environmental Health Sciences [NIEHS]\nNational Toxicology Program [NTP]\nU.S. Food and Drug Administration [FDA]\np53, a tumor suppressor protein, is activated following cellular insult, including DNA damage and other cellular stresses. The activation of p53 regulates cell fate by inducing DNA repair, cell cycle arrest, apoptosis, or cellular senescence. The activation of p53, therefore, is a good indicator of DNA damage and other cellular stresses. […] The activation of the reporter gene under culture conditions can be detected by fluorescence intensity. This cell line was used to screen the Tox21 10K compound library in a 1536-well plate format and to identify agonists that activate the p53 signaling pathway.\nTox21 Assay Protocol Summary:\nThe p53RE-bla cells were dispensed at 4,000 cells/5 ul/well in 1536-well black wall/clear bottom plates using a Multidrop dispenser. After the assay plates were incubated at a 37 C/5% CO2 incubator for 5 hours, 23 nL of compounds dissolved in DMSO, positive controls or DMSO only was transferred to the assay plate by a pin tool. The plates were incubated at 37 C for 16 hours. After 1 uL of LiveBLAzerTM B/G FRET substrate was added using a Flying Reagent Dispenser, the plates were incubated at room temperature for 2 hours, and fluorescence intensity was measured by an Envision plate reader."}
{"smiles": "Cc1nc2ccccn2c(=O)c1CCN1CCC(C(=O)c2ccc(F)cc2)CC1", "Potency": "inactive"}
{"smiles": "[O-][n+]1cccc(/C(Cl)=N/OC[C@@H](O)CN2CCCCC2)c1", "Potency": "inactive"}
{"smiles": "CN1CCN(CCCN2c3ccccc3Sc3ccc(Cl)cc32)CC1", "Potency": "inactive"}
{"smiles": "CCCC1CCC(=O)O1", "note": "(stereo not given)", "Potency": "inactive"}
{"smiles": "CNC(=O)N(c1ccccc1)c1ccccc1", "Potency": "inactive"}
{"smiles": "CC(C)(C)C1CCC(=O)CC1", "Potency": "inactive"}
{"smiles": "COc1cc(O)cc(O)c1", "Potency": "inactive"}
{"smiles": "Cc1cccn2c(=O)c(-c3nnn[nH]3)cnc12", "activation": "1.33% [at 13.5 µM]"}
{"smiles": "CC(C)C[P+](C)(CC(C)C)CC(C)C", "Potency": "inactive"}
{"smiles": "CCC(=O)Oc1ccc2c(c1)CC[C@@H]1[C@@H]2CC[C@@]2(C)[C@H]1C[C@@H](OC(=O)CC)[C@@H]2OC(=O)CC", "Potency": "inactive"}
{"smiles": "O=C(OCCN1CCOCC1)c1cccnc1Nc1cccc(C(F)(F)F)c1", "Potency": "inactive"}
{"smiles": "O=[N+]([O-])c1ccc(/C=N\\O)o1", "Potency": "inactive"}
{"smiles": "Cc1cc(O)c2c(c1)C(=O)c1cccc(O)c1C2=O", "Potency": "inactive"}
{"smiles": "O=c1cc(-c2ccccc2)oc2ccc3ccccc3c12", "Potency": "inactive"}
{"smiles": "CC(C)(C)C1(CCc2ccc(Cl)cc2)CO1", "note": "(stereo not given)", "Potency": "inactive"}
{"smiles": "C=CC(=O)OCC[N+](C)(C)C", "Potency": "inactive"}
{"smiles": "N#CCc1ccccc1[N+](=O)[O-]", "Potency": "inactive"}
{"smiles": "C[C@@H]1[C@H](O)[C@@H](C)/C=C/C=C\\C=C\\C=C\\C=C\\C=C\\C=C\\[C@H](O[C@@H]2O[C@H](C)[C@@H](O)[C@H](N)[C@@H]2O)C[C@@H]2O[C@](O)(C[C@@H](O)C[C@@H](O)[C@H](O)CC[C@@H](O)C[C@@H](O)CC(=O)O[C@H]1C)C[C@H](O)[C@H]2C(=O)O", "note": "(stereo in doubt)", "Potency": "inactive"}
{"smiles": "CCC(CC)(CC(=O)Nc1cccc(/C=C/c2nc(C3CCC3)cs2)c1)C(=O)O", "Potency": "inactive"}
{"smiles": "C=COCC1CCC(COC=C)CC1", "note": "(stereo not given)", "Potency": "inactive"}
{"smiles": "CC(C)CCCC(C)(C)O", "Potency": "inactive"}
{"smiles": "O=C(O)c1c(O)c(-c2ccccc2)nc2ccccc12", "Potency": "19.9 µM (active)"}
{"smiles": "C[n+]1ccccc1/C=N/O", "Potency": "inactive"}
{"smiles": "CC(C)(C)NCC(O)c1cc(O)cc(O)c1", "note": "(stereo not given)", "Potency": "inactive"}
{"smiles": "NS(=O)(=O)c1cc(C2(O)NC(=O)c3ccccc32)ccc1Cl", "note": "(stereo not given)", "Potency": "inactive"}
{"smiles": "C/C=C(\\C)C(=O)OCCC(C)CCC=C(C)C", "note": "(stereo not given)", "Potency": "inactive"}
{"smiles": "CC(C)OC(=O)C(C(=O)OC(C)C)=C1SC=CS1", "Potency": "inactive"}
{"smiles": "CCOC(=O)C(=O)CCCCCCl", "Potency": "inactive"}
{"smiles": "CCOC(=O)CC", "Potency": "inactive"}
{"smiles": "CN1C[C@@H]2C[C@H]1CN2c1cc2c(cc1F)c(=O)c(C(=O)O)cn2C1CC1", "activation": "6.22% [at 13.5 µM]"}
{"smiles": "BrCCCCCBr", "Potency": "inactive"}
{"smiles": "CCC(=O)O[C@]1(C(=O)COC)[C@@H](C)C[C@H]2[C@@H]3CCC4=CC(=O)C=C[C@]4(C)C3(F)[C@@H](O)C[C@@]21C", "note": "(stereo not given in full)", "Potency": "inactive"}
{"smiles": "CC1(c2ccccc2)OC(C(=O)O)=CC1=O", "note": "(stereo not given)", "Potency": "inactive"}
{"smiles": "CCOC(CN1CCN(CC(C)C(=O)c2ccccc2)CC1)c1ccccc1", "note": "(stereo not given)", "activation": "-3.89% [at 13.5 µM]"}
{"smiles": "CCOC(=O)c1ccccc1O", "Potency": "inactive"}
{"smiles": "CCOC(=O)CC(=O)c1cc(F)c(Cl)nc1Cl", "Potency": "inactive"}
{"smiles": "CC(=O)N/N=C/c1ccc([N+](=O)[O-])o1", "Potency": "inactive"}
{"smiles": "COC(=O)C(C)O", "note": "(stereo not given)", "Potency": "inactive"}
{"smiles": "O=C1c2ccccc2C(=O)C1c1ccccc1", "Potency": "inactive"}
{"smiles": "CCCCCCCCCCCCCCNCCO", "Potency": "inactive"}
